An excerpt weighted towards active compounds, which were near 3% of everything screened.
SENP8 block-1 – inhibitors of human SENP8 protease; Q96LD8; inhibition, % at 10 µM; purified SENP8, Z-RLRGG-aminoluciferin cleavage, luminescence; 1.2% of 330,000 active; in the data active = inhibition above about 50%
SENP7 inh – blocks the human protease SENP7. Q9BQF6. recombinant SENP7, Z-RLRGG-aminoluciferin luminescence, 40 min. inhibition, % at 5 µM. 1.5% of 330,000 active;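 active = inhibition above about 50% at the single test dose, limit read from the data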;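 note: plate controls were DMSO with enzyme for no effect and no enzyme buffer wells for full effect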
TRAIL sens C8 – sensitizes caspase-8 expressing cells to TRAIL; 1% of 360,000 active; inhibition (viability loss, TRAIL sensitization), % at 10 µM; NB7+C8 cells + TRAIL, ATPlite viability luminescence;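 active = compounds causing at least 50% loss of cell viability in the single-dose screen, relative to plate controls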
SENP6 inh – inhibitors of human SENP6 protease; AID 2599; Q9GZR1; inhibition, % at 10 µM; Recombinant SENP6 catalytic domain, aminoluciferin luminescence; 1.8% of 330,000 active;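 active = inhibition above about 50% at the single tested dose, limit read from the data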;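 note: plate controls were DMSO wells with enzyme for no effect and DMSO wells lacking enzyme for full effect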
Target sequence (Q9GZR1 628-1112 limits assumed): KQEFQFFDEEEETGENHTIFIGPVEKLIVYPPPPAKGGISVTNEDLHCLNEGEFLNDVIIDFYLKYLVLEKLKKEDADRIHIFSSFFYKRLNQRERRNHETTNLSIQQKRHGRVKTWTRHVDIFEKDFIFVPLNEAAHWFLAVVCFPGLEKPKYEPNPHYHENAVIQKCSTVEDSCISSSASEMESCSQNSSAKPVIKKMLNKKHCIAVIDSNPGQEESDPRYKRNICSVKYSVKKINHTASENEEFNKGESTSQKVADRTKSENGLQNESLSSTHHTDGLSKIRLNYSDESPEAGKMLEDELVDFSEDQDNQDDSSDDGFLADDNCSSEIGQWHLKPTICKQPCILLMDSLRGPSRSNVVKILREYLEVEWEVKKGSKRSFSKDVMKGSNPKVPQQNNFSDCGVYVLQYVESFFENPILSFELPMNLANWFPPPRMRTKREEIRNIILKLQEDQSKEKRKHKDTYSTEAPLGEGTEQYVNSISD
SENP8 block-2 – SENP8 (human) protease inhibition; recombinant SENP8, Nedd8 substrate fluorescence; inhibition, % at 20 µM; 0.64% of 360,000 active; AID 602440; in the data active = inhibition mostly above about 40%, no sharp cut-off; inactive = mostly below about 27%
PPC-1+TRAIL kill – kills PPC-1 cancer cells in the presence of TRAIL; PPC-1 cells + TRAIL, ATPLite viability luminescence; cell killing (% activity), % at 4 µM or 5 µM; 0.41% of 220,000 active; AID 1443;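 active = cell killing above 50% in the first pass at 4 µM, then a duplicate retest at 5 µM averaging 50% or more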;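 note: plate controls were cells with TRAIL plus DMSO for no effect and medium-only wells lacking cells for full effect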
SENP8 inh conf – SENP8 (human) inhibition, single concentration confirmation. shares compounds with SENP8 block-2. purified SENP8, Nedd8-AMC/pro-Nedd8 cleavage fluorescence, 30 min. inhibition, % at 25 µM. 15% of 1,400 active. AID 624319; in the data active = inhibition mostly above about 39%, no sharp cut-off; inactive = mostly below about 34%
An asterisk follows results filed as active; i = inactive; . = no result given.

SMILES | SENP8 block-1 | SENP7 inh | TRAIL sens C8 | SENP6 inh | SENP8 block-2 | PPC-1+TRAIL kill | SENP8 inh conf
Clc1cc(Cl)c2nc(N3CCOCC3)sc2c1 | 14 | 25 | 5 | -39 | 1 | -10 | .
Cc1cc(C(=O)N/N=C/c2cccc(OC(=O)c3ccco3)c2)n[nH]1 | -15 | 0 | 10 | -4 | 23 | 13 | .
Cc1ccc(OCC(=O)NCCNC(=O)c2ccco2)cc1C | -2 | -2 | 9 | -12 | 5 | . | .
COc1ccc(NC(=O)c2cccc(S(=O)(=O)N3CCOCC3)c2)cn1 | 6 | 0 | -6 | -3 | 80* | -8 | 5
CC(=O)OCCCNc1cc(Sc2nc3ccccc3s2)c2nonc2c1[N+](=O)[O-] | 92* | 81* | 38 | 84* | 60* | -4 | 35
Fc1cccc(Nc2ncnc3c2cnn3-c2ccccc2)c1 | -21 | -9 | 25 | -9 | -186 | 17 | .
O=C(O)CCCCNS(=O)(=O)c1ccc(Cl)c(C(F)(F)F)c1 | -5 | -1 | -5 | -5 | 42* | 14 | 8
O=C1C(=O)N(CCCn2ccnc2)C(c2ccc([N+](=O)[O-])cc2)/C1=C(\O)c1ccc2c(c1)OCCO2 (stereo unspecified) | -6 | -13 | -39 | -7 | 16 | . | .
Cc1nc2cc(NC(=O)c3ccc([N+](=O)[O-])s3)ccc2s1 | -7 | 39 | 31 | 2 | 25 | . | .
CCNc1ccc(C(=O)OCC(=O)NC(C)c2ccccc2)cc1[N+](=O)[O-] (stereo unspecified) | -7 | -2 | 8 | -6 | 40* | 11 | 4
COc1ccc(CCN2C(=O)CC(NCCc3ccc(S(N)(=O)=O)cc3)C2=O)cc1OC (stereo unspecified) | -2 | -2 | -10 | -2 | 40* | 1 | 21
CC(=O)C1=CCC(c2ccccc2)N(S(=O)(=O)c2cccc(C)c2)C1 (stereo unspecified) | . | . | -10 | . | 14 | . | .
CC(C)(C)c1ccc(OCC(=O)N2CCN(C=O)CC2)cc1 | -8 | 4 | -1 | 7 | 44* | 12 | 14
CC1=CC(=C2C(=O)c3ccccc3C2=O)C=C(C)N1C | -3 | -2 | 14 | 5 | 27 | 11 | .
COc1ccc(OC)c(S(=O)(=O)NC(=O)C2(C)CCN2C(=O)C2(c3ccc(Cl)cc3)CC2)c1 (stereo unspecified) | . | . | -12 | . | 18 | . | .
COc1ccccc1NC(=O)COC(=O)CCn1c(C)csc1=O | -6 | -5 | -8 | 2 | -6 | . | .
Cc1ccc(N2C(=O)Cc3ccccc3C2=O)cc1 | 23 | 17 | -4 | 40 | 69* | . | 55*
O=C(CC1SC(N2CCCC2)=NC1=O)Nc1ccc(C(=O)NCc2ccc(F)cc2)cc1 (stereo unspecified) | -11 | 7 | 7 | -19 | 0 | . | .
N#CC(C(=O)c1ccccc1)=C1SCCS1 | -2 | 3 | -12 | 7 | 42* | 1 | 9
CCC1C(c2ccccc2)=CCC(C(=O)O)C1C (stereo unspecified) | . | . | -18 | . | 12 | . | .
COc1cc(-c2cc(=O)c3c(O)cc(O)cc3o2)ccc1O | 24 | 32 | -21 | 41 | 56* | -10 | 16
CCC(NC(=S)NCc1ccccc1)C(=O)O (stereo unspecified) | -1 | 0 | 9 | 1 | 48* | -3 | 35
Oc1ccc(/C(Cc2ccc3ccccc3n2)=N\Nc2ccccc2)c(O)c1 | -3 | -1 | -4 | 1 | -14 | 2 | .
O=C(N/N=C/c1ccc([N+](=O)[O-])o1)c1ccncc1 | -2 | -9 | 28 | 11 | 54* | 9 | 28
CC(NC(=O)[C@H](NC(=O)[C@@H]1Cc2ccccc2CN1)c1ccccc1)c1ccccc1 (stereo partly specified) | 4 | 2 | 0 | -5 | 41* | . | 9
SMILES | SENP8 block-1 | SENP7 inh | TRAIL sens C8 | SENP6 inh | SENP8 block-2 | PPC-1+TRAIL kill | SENP8 inh conf
CCN(CC)S(=O)(=O)c1ccc(NCC2COc3ccccc3O2)c([N+](=O)[O-])c1 (stereo unspecified) | 0 | 0 | 10 | -11 | 47* | 3 | 16
CN1CCN(S(=O)(=O)c2ccc(F)cc2)CC1 | . | . | -7 | . | 7 | . | .
COc1ccc(NC(=S)NC(NC(=O)c2cccc(C)c2)C(Cl)(Cl)Cl)c([N+](=O)[O-])c1 (stereo unspecified) | -4 | 0 | 3 | -12 | 42* | 16 | 8
CC(C)(C)c1ccc(S(=O)(=O)NC(=O)C2(C)CCN2C(=O)C2(c3ccc(Cl)cc3)CC2)cc1 (stereo unspecified) | . | . | -9 | . | 23 | . | .
O=C(CNS(=O)(=O)c1ccc(Br)s1)NCc1ccccc1 | 1 | 2 | 5 | -14 | 4 | . | .
O=C(O/N=C\c1ccc(N2CCCCC2)c([N+](=O)[O-])c1)c1ccc(Cl)cc1Cl | -19 | -12 | -4 | -12 | 49* | 10 | 5
Cc1ccc(S(=O)(=O)N[C@@H](CC(C)C)C(=O)N2CCC(C(=O)N[C@@H](Cc3ccccc3)C(=O)O)CC2)cc1 | 3 | -6 | 13 | 11 | 65* | . | 7
Cc1ccc(NC(=O)c2cc(S(=O)(=O)N3CCOCC3)cn2C)cc1F | 12 | 0 | 11 | 8 | 5 | . | .
COc1ccc(Br)cc1C1CC(=O)N2CN(C)CSC2=C1C#N (stereo unspecified) | 1 | 16 | 24 | -2 | 65* | -10 | 1
C/C(=N\NC(=O)c1ccc(O)cc1)c1ccc2c(c1)OCCO2 | -1 | 3 | 0 | -9 | 7 | . | .
OC(CN1CCCCC1)c1ccc2c3c(cccc13)CC2 (stereo unspecified) | . | . | 1 | . | 8 | . | .
N/C(=N\OC(=O)c1ccc(Br)cc1)c1cccc([N+](=O)[O-])c1 | -19 | 16 | -3 | 22 | 8 | . | .
CC(NC(=O)c1ccccc1)c1nnc(SCC(=O)NC2CCCC2)n1C (stereo unspecified) | -6 | -2 | 16 | 9 | 8 | . | .
COc1ccc(C2(C)NC(=O)N(CC(=O)c3cc(C)n(C4CC4)c3C)C2=O)cc1OC (stereo unspecified) | 2 | 3 | 0 | 4 | 2 | . | .
O=C(NC1CCCCC1)N1CCC(c2nc(-c3ccc(S(=O)(=O)N4CCCC4)cc3)no2)CC1 | 4 | 0 | 0 | -9 | 16 | -4 | .
O=C(COC(=O)/C=C/c1ccc(OC(F)F)cc1)Nc1cccc(S(=O)(=O)N2CCOCC2)c1 | -10 | -2 | -17 | -5 | 13 | . | .
O=C(Cn1ncc(Cl)c(Cl)c1=O)NC1CCS(=O)(=O)C1 (stereo unspecified) | -7 | -1 | 4 | 4 | 3 | -1 | .
COc1ccc2c(c1)C(=O)N(c1ccc(C)cc1C)C(=O)C2 | -6 | -1 | -1 | 19 | 2 | 24 | .
O=C(CCC1CCCC1)N1CCN(C(=O)c2cccnc2)CC1 | -12 | -5 | 11 | -4 | 41* | -4 | 10
O=C(Nc1ccc2oc(=O)ccc2c1)c1cc2ccccc2o1 | 8 | 7 | 34 | 8 | -335 | 22 | .
Cc1cc(Cl)ccc1NNC(N)=S | -8 | 14 | -7 | -13 | 61* | 27 | -8
CCc1ccccc1OCC(=O)N1CCN(c2ncccn2)CC1 | 0 | -3 | -14 | -25 | -24 | . | .
